Measured values as given in the OligoGym collection.

Target: LPAR3
Experiment: pooled miR-30 sensor sort-seq; sequence = guide strand
Details: shRNA
Further: reference of the scale not given here.

Sequence | sensor-assay potency score (higher = more potent)
ATGAGGTTGGACACTGTCCAGA | -1.36
TTGACAGTCAAAGTTTTTGAAA | -1.6
TTAAACATCAGGAATACATAGG | -0.219
TTGTAGGAGTAGATGATGGGGT | -0.155
TTGACGTACACGTAGATCCGCA | 0.439
TTCCTGTCCAGTCATCGACAGT | -1.5
TTCTGTTTTTGATCACTGCCGC | -0.331
TAAATTAGCCAACAGGTAGTAG | -0.542
TTGCAGACTGCACCTTGGCTAA | -1.28
TTCCTCTTGACGTACACGTAGA | -0.848
TTGGCTAATACTATCCTCTATG | -0.824
TAAGACAGTCATCACCGTCTTC | -0.295

Target: LRCH2
Experiment: as above
Details: shRNA

Sequence | sensor-assay potency score (higher = more potent)
TTCTTCTCATTGTAAATCCTGG | -0.64
TTTATTACAAGAGAAATCCAGC | -0.214
TTCATTGCCACTTGAACTCTTC | 0.503
TATTACTTGTAAATGATGCAGC | 0.387
TATCCATTCTGCAACATGCTTG | -0.471
TACTTGTAAATGATGCAGCTTT | 0.0854
TTGCAATGGATTGTTATCCAAA | -1.31
TTCATCTGCTGAGACACTCTTT | 0.135
TTAAACATATCTGTGCTGGTGG | 0.402
TTCATCTATTTGATCCTTCTGA | 0.249
TTTATTATTACTGACGACCAAA | -1.09
TTGTTCATCTATTTGATCCTTC | 0.648

Target: LRRC14
Experiment: as above
Details: shRNA

Sequence | sensor-assay potency score (higher = more potent)
TTCCACACCATCATCCAAGAGG | -1.09
TTGTCCATGAAGGCCACCTTGA | -1.21
TACCACTGTCTTCTTGTCCATG | -0.472
TTGAGGTGGGCAGCATGTGGGC | -1.24
TAGCGGAAGTTGTCCTCGCCAT | -0.494
TAGCAGTCCACAGGGAAGGGGT | -0.698
TGGCACTGCAGCACCTGCCGTG | -0.778
ATGCACATAGTGGAGCCGCAGG | -1.72
TACGGCAGCAGTACAGTCCCAC | -0.572
TTGTCCTCGCCATCCACGGAGG | -1.48
TCACGCAGACAGGTGAAGCGGC | -0.746
TTGAAGCGCAGGTCCACGCGGC | -0.0617
